The panel holds about 83,000 compounds, 20% with a hit somewhere; the sample as a whole holds those more often.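 Plates (96-well) were seeded with cells, treated with compound at one concentration, and incubated for 48 hours before percent growth was determined.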 A number with no mark means an inactive call. The source made the active and inactive calls. The calls were made as follows: active = growth percent below 10; inactive = the rest.
What was measured:
Experiment in all cases: NCI-60 one-dose screen, 48 h (100 = growth as untreated, 0 = no growth, -100 = all killed)
Settings in all cases: 10 µM unless noted
HCT-15 colon = test system: HCT-15 colon
SNB-75 CNS = test system: SNB-75 CNS
SNB-19 CNS = test system: SNB-19 CNS
U251 CNS = test system: U251 CNS
PC-3 prostate = test system: PC-3 prostate
SK-MEL-5 melanoma = test system: SK-MEL-5 melanoma
UACC-62 melanoma = test system: UACC-62 melanoma
LOX IMVI melanoma = test system: LOX IMVI melanoma
SK-MEL-28 melanoma = test system: SK-MEL-28 melanoma
SK-MEL-2 melanoma = test system: SK-MEL-2 melanoma
EKVX NSCLC = test system: EKVX NSCLC
SN12C renal = test system: SN12C renal
UO-31 renal = test system: UO-31 renal
TK-10 renal = test system: TK-10 renal
ACHN renal = test system: ACHN renal
CAKI-1 renal = test system: CAKI-1 renal
A498 renal = test system: A498 renal
CCRF-CEM leukemia = test system: CCRF-CEM leukemia
MOLT-4 leukemia = test system: MOLT-4 leukemia

Compound	growth (HCT-15 colon)	growth (SNB-75 CNS)	growth (SNB-19 CNS)	growth (U251 CNS)	growth (PC-3 prostate)	growth (SK-MEL-5 melanoma)	growth (UACC-62 melanoma)	growth (LOX IMVI melanoma)	growth (SK-MEL-28 melanoma)	growth (SK-MEL-2 melanoma)	growth (EKVX NSCLC)	growth (SN12C renal)	growth (UO-31 renal)	growth (TK-10 renal)	growth (ACHN renal)	growth (CAKI-1 renal)	growth (A498 renal)	growth (CCRF-CEM leukemia)	growth (MOLT-4 leukemia)
CCCCO[C@@H]1C=C2[C@H]3CC(C)(C)C(=O)C[C@]3(C(=O)O[C@@H]3O[C@H](CO[C@@H]4O[C@H](CO)[C@@H](OC5OC(C)C(O)C(O)C5O)[C@H](O)[C@H]4O)[C@@H](O)[C@H](O)[C@H]3O)CC[C@@]2(C)[C@]2(C)CC[C@H]3C(C)(C)C(=O)CC[C@]3(C)[C@@H]12 (stereo partly specified)	54.5%	31.3%	88%	56.4%	85.2%	63.9%	81.4%	76.9%	41.5%	64.3%	87.1%	81.2%	19.4%	61.6%	22.9%	50.8%	93.9%	43.3%	51.5%
CN(C)c1ccc([C@@H](C(=O)Nc2cccc([N+](=O)[O-])c2)N(C(=O)c2cc3ccccc3[nH]2)c2cccc([N+](=O)[O-])c2)cc1	103%	78.2%	97.8%	88.8%	82.7%	97.7%	86.7%	88%	112%	113%	90.7%	97.8%	67.6%	117%	93.3%	92.5%	70.5%	96.1%	
O=c1cc(CNc2cc(F)cc(F)c2)c2ccc(I)cc2[nH]1	32.1%	-9.56% (active)		31.8%	26.7%	18.5%	36.7%	41%	64%	39.2%	44%	51.7%	39.7%	53.3%	36.3%	26.6%	3.87% (active)	14.8%	28.1%
Cn1c2ccccc2c2c3c(c4c5cc(Br)ccc5n(C)c4c21)C(=O)N(O)C3=O	21%	38.9%	16%	3.06% (active)	47%	-35.4% (active)	-4.53% (active)	-77.9% (active)	54.3%	56.3%	88.5%	-53.2% (active)	2.59% (active)	90.3%	-23% (active)	-22.4% (active)	103%	-22.2% (active)	-21.4% (active)
C=C(C)[C@@H]1CC[C@]2(C(=O)N3CCNCC3)CC[C@]3(C)[C@H](CC[C@@H]4[C@@](C)(CCC(=O)N5CCNCC5)[C@H](C(=C)C)CC[C@]43C)[C@@H]12	30.8%	86.3%	99%	7.62% (active)	57.7%	89.7%	104%	44.4%	96.7%	102%	102%	91.4%	64.3%	93.6%	93.9%	92.7%	76.2%	3.76% (active)	24.7%
O=C(Oc1ccc2c(c1)sc1nc(-c3ccccc3)[nH]c(=O)c12)C(F)(F)F	22.2%	10.7%	45.6%	28.9%	43.1%	11.6%	11.3%	18.8%	36%	26.6%	58.8%	32%	26.1%	61.7%	29%	19.3%	23.6%	21.9%	13.5%
N[C@@H]1CCC[C@H]1NCCCCN1C(=O)c2cccc3cc([N+](=O)[O-])cc(c23)C1=O	59.9%	38.1%	39.1%	33.7%	39%	62.4%	66.3%	14.9%	85.7%	78.2%	61.5%	27.4%	61.9%	44.1%		97.7%	52.8%	1.99% (active)	-3.36% (active)
CC(=O)c1sc(-c2ccc(F)cc2)cc1O	97.7%	89%		100%		100%	100%	97.4%	110%	107%	99.7%	109%	88.5%	95.1%	106%	93.3%	102%	97.6%	93.4%
CN(C)Cc1ccc(NC(=O)c2cncc(C#Cc3cnc(N)c4ncccc34)c2)cc1C(F)(F)F	-50.6% (active)	82.2%	-8.43% (active)	-57.5% (active)		24.8%	45.1%	-79.9% (active)	-83.1% (active)	40.5%	89.4%	69.9%	-82% (active)	110%	-81.8% (active)	83%	60.6%	-6.13% (active)	43.5%
O=C1/C(=C/c2ccc(Cl)cc2)CN(C(=O)C(Cl)Cl)C/C1=C\c1ccc(Cl)cc1	-70% (active)	-84% (active)	-92% (active)	-94.3% (active)	-38.4% (active)	-89.3% (active)	-59.6% (active)	-93.1% (active)	-81.5% (active)	-15% (active)	-60% (active)	-75.7% (active)	-99.7% (active)	-83.7% (active)	-100% (active)	-71% (active)	-95.8% (active)	7% (active)	-12.5% (active)
COc1ccccc1S(=O)(=O)Nc1ccc2c3c(cc(CCC(=O)NCCCCNc4cccc5c4C(=O)N(C4CCC(=O)NC4=O)C5=O)cc13)C(=O)N2C (stereo unspecified)	68.4%	-26.1% (active)	7.56% (active)	61.4%	3.96% (active)	-33% (active)	43.9%	21.4%	13.3%	11%	71%	7.95% (active)	55.2%	58%	92.4%	37.5%	15.6%	-0.604% (active)	0.837% (active)
C=C(C)[C@@H]1CC[C@]2(COC3CCCCO3)CC[C@]3(C)[C@H](CC[C@@H]4[C@@]5(C)C=C(C=O)C(=O)C(C)(C)[C@@H]5CC[C@]43C)[C@@H]12 (stereo partly specified)	-30% (active)	-16.3% (active)		-73.6% (active)	-57.7% (active)	-97.5% (active)	-74.9% (active)	-88.9% (active)	-68.7% (active)	-40.9% (active)	-60% (active)	-48.8% (active)	-86.8% (active)	-82.5% (active)	-59.2% (active)	-40.8% (active)	-95% (active)	-34.9% (active)	3.64% (active)
O=C(NCCCCO)c1cncnc1Nc1ccc2c(ccn2Cc2cccc(F)c2)c1	85.1%	85%	85.1%	94.7%	86%	95.2%	80.4%	93.7%	100%	106%	85.1%	87.7%	67%	98.7%	86.3%	79.8%	69.5%	103%	
COc1ccc(C2[C@@H](c3ccccc3)C(=O)N2c2cc(OC)c(OC)c(OC)c2)cc1F (stereo partly specified)	8.76% (active)	66.2%	30.6%	7.17% (active)	23.8%	-15.6% (active)	15.1%	19%	63.6%	2.73% (active)	34.7%	32.6%	38%	43.7%	34.2%	30.8%	2.92% (active)	6.85% (active)	5.7% (active)
COC(=O)c1c2c(c[n+]([O-])c1C)C(=O)C=C(NCc1ccccc1)C2=O	-58.8% (active)	-97.3% (active)	-99.4% (active)	-93.1% (active)	-10.8% (active)	-100% (active)	-81.3% (active)	-74.6% (active)	-71.4% (active)	-70.8% (active)	-98.8% (active)	-91.5% (active)	-100% (active)	-82.4% (active)	-89.7% (active)	-98.2% (active)	-99.3% (active)	0.673% (active)	-44.3% (active)
C/C=C1/CN(CCCCC)CC[C@H]1C(=O)c1cc2ccccc2[nH]1	87%	76.4%	96.7%	98.1%	85.8%	87.9%	95%	90.1%	111%	118%	94.1%	86.1%	50.7%	120%	96.1%	87.6%	88.9%	96.8%	86.1%
